# Measurements as given in PubChem BioAssay.
# Activity calls are given as the source filed them.
# How the values were obtained:
# [1] = target: Albumin (Bos taurus) (UniProt P02769); assay: compounds binding labelled BSA control protein – biochemical, small-molecule microarray, Alexa647 label, 635/667 nm fluorescence, artefact control for SMM control protein annotation, profiling panel (AID 1118); details: BSA-A647 binding, fluorescence 635 nm, higher = more signal;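 further: score merges 667 nm emission intensity and signal-to-noise per printed compound spot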
# [2] = probe aXIP binding to arrayed compounds – biochemical, NeuroSMM set, 635/667 nm fluorescence, primary screen (AID 1119); details: small-molecule microarray, higher = more signal, called active from +8 up or from −8 down;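 further: probe is the protein aXip251-270 applied at 1 µg/mL to compound-printed slides; binding of probe to printed compounds measured as 667 nm fluorescence plus signal to noise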
# [3] = probe aNOTCH3 binding on compound microarray – biochemical, small-molecule microarray, 635/667 nm fluorescence, primary screen (AID 1120); details: higher = more signal;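 further: probe is a biotin-tagged antibody raised against NOTCH3 rather than NOTCH3 protein; score merges spot fluorescence near 667 nm with spot signal to noise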
# [4] = probe aNOTCH2 binding on compound microarray – biochemical, small-molecule microarray, 635/667 nm fluorescence, primary screen (AID 1121); details: higher = more signal;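 further: score merges feature fluorescence read at 667 nm with its signal to noise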
# [5] = target: Carbonic anhydrase 2 (Homo sapiens) (UniProt P00918); assay: compounds binding carbonic anhydrase 2 – biochemical, small-molecule microarray, Alexa647-labelled CAII, profiling panel (AID 1122); details: CAII-A647 binding fluorescence, higher = more signal
# [6] = COS7 lysate on small-molecule microarray, probe aHis, 635 nm (AID 1123); details: COS7 cell lysate, fluorescence, higher = more signal;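 further: z-score combines 667nm fluorescence intensity with signal-to-noise per printed compound spot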
# [7] = probe aLAP1 signal on lysate-treated microarray – cell lysate, small-molecule microarray, COS7 lysate, primary screen (AID 1124); details: probe aLAP1, fluorescence, higher = more signal;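 further: lysate comes from COS7 cells expressing LAP1 and is applied at 0.3 µg/mL; score merges spot fluorescence near 667 nm with signal-to-noise over triplicate slides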
# [8] = test system: Sam68 (KHDRBS1); assay: compounds binding KHDRBS1 protein – biochemical, small-molecule microarray, 635 nm fluorescence, primary screen (AID 1125); details: higher = more signal;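 further: score merges 667 nm channel intensity with signal to noise over triplicate slides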
# [9] = test system: Chordin-like protein 2 (CHRDL2); assay: compounds binding chordin-like 2 – biochemical, small-molecule microarray, 635 nm fluorescence, primary screen (AID 1126); details: fluorescence 635 nm, higher = more signal;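 further: printed compound slides probed with Chrdl2 protein at 4 µg/mL for 1 h at 4 C; score merges 667 nm emission intensity with signal to noise over three replicate slides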
# [10] = target: Concanavalin-A (Canavalia ensiformis) (UniProt P02866); assay: compounds binding concanavalin A lectin – biochemical, small-molecule microarray, Alexa647 label, 635 nm, artefact control for SMM control protein annotation, primary screen (AID 1127); details: ConA-A647 binding fluorescence, higher = more signal;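 further: z combines 667 nm emission intensity with signal-to-noise across three replicate slides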
# Chain of Concanavalin-A (Canavalia ensiformis) (P02866 whole entry, looked up): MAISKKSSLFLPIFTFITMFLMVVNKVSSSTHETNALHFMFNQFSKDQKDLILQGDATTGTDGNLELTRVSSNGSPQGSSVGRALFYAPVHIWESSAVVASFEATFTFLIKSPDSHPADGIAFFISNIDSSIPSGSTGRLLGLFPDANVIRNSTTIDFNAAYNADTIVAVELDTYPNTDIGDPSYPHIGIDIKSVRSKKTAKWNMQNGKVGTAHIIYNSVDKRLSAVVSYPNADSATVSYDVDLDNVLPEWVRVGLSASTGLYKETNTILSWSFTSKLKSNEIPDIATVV
# Chain of Albumin (Bos taurus) (P02769 whole entry, looked up): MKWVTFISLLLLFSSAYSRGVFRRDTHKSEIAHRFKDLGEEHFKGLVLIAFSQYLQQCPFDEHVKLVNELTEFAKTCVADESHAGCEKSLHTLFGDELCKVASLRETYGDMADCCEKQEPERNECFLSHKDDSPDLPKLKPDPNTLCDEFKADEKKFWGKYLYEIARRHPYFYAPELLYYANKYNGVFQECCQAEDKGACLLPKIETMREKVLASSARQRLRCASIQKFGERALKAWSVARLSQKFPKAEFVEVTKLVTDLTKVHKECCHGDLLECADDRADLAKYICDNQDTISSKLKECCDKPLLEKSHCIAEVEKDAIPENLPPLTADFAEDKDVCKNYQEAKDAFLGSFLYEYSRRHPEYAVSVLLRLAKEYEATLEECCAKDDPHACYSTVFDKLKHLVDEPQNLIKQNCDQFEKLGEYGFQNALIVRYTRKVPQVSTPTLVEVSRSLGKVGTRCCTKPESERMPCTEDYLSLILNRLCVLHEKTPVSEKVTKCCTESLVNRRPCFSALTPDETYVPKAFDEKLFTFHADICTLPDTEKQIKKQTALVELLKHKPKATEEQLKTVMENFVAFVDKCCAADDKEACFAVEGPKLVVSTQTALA
SMILES,composite z-score [1],composite Z-score [2],composite z-score [3],composite z-score [4],composite z-score [5],composite z-score [6],composite z-score [7],composite z-score [8],composite z-score [9],composite z-score [10]
NCCCCCNC(=O)[C@@H]1C[C@@H]2C(=O)NCC(=O)N2[C@@H]1c1ccc(O)cc1,0.802,0.126 (inactive),-0.0889,-0.108,0.558,0.899,0.249,1.31,0.831,1.06
COC(=O)[C@@]1(Cc2ccc(OC)cc2)[C@H]2c3cc(C(=O)N4CCCC4)n(Cc4ccc(OC)c(OC)c4)c3C[C@H]2CN1C(=O)c1ccccc1,1.08,0.983 (inactive),1.28,0.852,0.592,2.74,0.601,1.3,0.206,1.14
CCCN1C(=O)[C@]2(CCS(=O)(=O)c3ccccc3)N=C(c3ccc(OCCCO)cc3)O[C@@H]2c2ccccc21,0.414,-0.0745 (inactive),-0.0328,-0.0995,0.276,1.15,-0.031,1.29,0.359,0.414
C=C[C@H](COC(C)=O)N(C(=O)OC(C)(C)C)S(=O)(=O)c1ccc(Br)cc1,-0.19,-0.526 (inactive),0.704,0.463,0.162,0.216,0.0842,0.355,0.55,0.193
CC(=O)NCCCC[C@@H]1NC(=O)[C@@H]2C[C@H](C(=O)NCCCCCCNC(=O)CS)[C@H](c3cccc(OCCO)c3)N2C1=O,-0.133,0.405 (inactive),-0.0996,-0.151,0.561,1.48,0.689,0.825,0.568,0.914
CCC(CC)C(O)C1C=CC2C(=O)N(C)C(=O)C2N1Nc1ccccc1 (stereo not given),0.333,-0.574 (inactive),0.149,-0.05,0.652,2.5,0.515,1.07,-0.237,1.2
CC(=O)NCCCC[C@@H]1NC(=O)[C@@H]2C[C@H](C(=O)NCCCCN(C)C)[C@H](c3cccc(OCCO)c3)N2C1=O,-0.374,0.714 (inactive),-0.186,-0.112,0.57,0.944,0.511,0.259,0.462,0.664
CCOc1cc(C(O)C2C=CC3C(=O)N(c4ccccc4)C(=O)C3N2Nc2ccccc2)ccc1O (stereo not given),0.0944,-0.224 (inactive),-0.0647,-0.164,0.617,1.31,0.791,0.381,-0.988,0.403
CC(C)(C)OC(=O)CC[C@@]12N=C(c3ccc(OCCCO)cc3)O[C@@H]1c1ccccc1N(CCS(=O)(=O)c1ccccc1)C2=O,-0.458,0.733 (inactive),0.106,-0.179,0.73,1.59,0.184,0.461,0.623,1.14
COc1ccc(COC2OC[C@]3(C)[C@H]4C5=C(CN3C(=O)OC(C)(C)C)[C@H](C)C(CO)C(CO)C5CC[C@@H]24)cc1 (stereo not given in full),0.73,0.086 (inactive),0.339,0.191,0.513,0.814,0.846,0.567,-0.888,0.927
COC(=O)C=C(CC(O)c1cccc(Cl)c1)OC (stereo not given),1.04,1.22 (inactive),0.936,0.436,0.811,0.461,1.02,0.0579,0.091,-0.115
O=C1C2C=CC(C(O)c3c(F)cccc3Cl)N(Nc3ccccc3)C2C(=O)N1c1ccccc1 (stereo not given),0.876,0.229 (inactive),0.418,0.014,0.382,2.81,0.045,1.31,-0.3,1.14
O=C1NC(=O)C2C1C=CC(C(O)c1cccc3ccccc13)N2Nc1ccccn1 (stereo not given),0.421,0.0886 (inactive),0.138,-0.0966,0.553,0.296,0.447,0.0488,0.394,0.506
O=C1c2ccccc2[C@](Cc2ccccc2I)(C(=O)NC2CC2)[C@H](c2ccc(CO)cc2)N1C1CCCCC1,0.767,0.0542 (inactive),0.174,-0.0551,0.636,2.12,1.49,1.22,0.273,1.2
COCCOC(=O)N1C(=O)[C@@]2(c3cc(C#Cc4ccc(OC)cc4)ccc31)[C@H](C(=O)N1CCCCCCC1)[C@H]1C(=O)O[C@H](c3ccccc3)[C@H](c3ccccc3)N1[C@@H]2c1ccc(OCCO)cc1,-1.25,3.51 (inactive),0.872,0.711,0.712,1.49,0.913,1.3,1.48,0.987
COC(=O)[C@@]1(Cc2ccc(F)cc2)[C@H]2c3cc(C(=O)N(C)C)n(Cc4nc5ccccc5[nH]4)c3C[C@H]2CN1C(=O)c1ccccc1,1.05,0.0895 (inactive),0.392,0.0274,0.824,3.03,0.35,0.651,-0.41,0.683
